In PubChem BioAssay one finds inhibition data, which are given here for 17 compounds.

Structures are written as SMILES. A number with no mark means an inactive call. The rule behind the calls is not given here.

This experiment deals with Pantothenate synthetase (Mycobacterium tuberculosis (strain ATCC 25618 / H37Rv)) (UniProt P9WIL5). Kind of experiment: Recombinant Mtb pantothenate synthetase (PanC) inhibitors, coupled enzyme, confirmatory (AID 375).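 Note: 0% = full reaction with vehicle and 100% = no enzyme background.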 Particulars: coupled enzyme assay; at 10 µM, stronger effect = higher value.
Pantothenate synthetase (Mycobacterium tuberculosis (strain ATCC 25618 / H37Rv)), sequence (P9WIL5 whole entry, looked up): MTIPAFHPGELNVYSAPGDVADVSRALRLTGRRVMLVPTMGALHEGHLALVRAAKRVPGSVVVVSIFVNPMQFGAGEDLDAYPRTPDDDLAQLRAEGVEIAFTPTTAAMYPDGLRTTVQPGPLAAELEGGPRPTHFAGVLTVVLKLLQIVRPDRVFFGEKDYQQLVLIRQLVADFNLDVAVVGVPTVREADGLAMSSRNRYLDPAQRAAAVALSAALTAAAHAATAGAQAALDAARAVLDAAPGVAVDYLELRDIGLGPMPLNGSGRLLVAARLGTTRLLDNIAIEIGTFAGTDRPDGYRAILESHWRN
With `Cc1ccccc1OCC(O)CN` (configuration not stated), the inhibition was 0%.

With `OCCN1CCN(CCCN2c3ccccc3Sc3ccc(Cl)cc32)CC1`, the inhibition is 0%.

Consider `O=c1c(-c2ccc(Br)cc2)coc2c(CN3CCOCC3)c(O)ccc12`, for which the inhibition was 0%.

As to `CCOC(=O)c1c(NC(=O)CSc2nc3c(c(=O)n(C)c(=O)n3C)n2C(C)C)sc(C)c1C`, the inhibition is 10%.

As for `Cc1ccc(C2/C(=C(/O)c3cnn(-c4ccccc4)c3C)C(=O)C(=O)N2CCN2CCOCC2)o1` (configuration not stated), the inhibition was 1%.

Turning to `O=C(NCCN1CCCCCC1)c1ccc(CS(=O)(=O)c2ccc(Br)cc2)o1`, the inhibition is 0%.

For the compound `CCOc1ccccc1NC(=O)CSc1nnc2c(CC)c(C)nc(N)n12`, the inhibition is 0%.

Take `COc1cc(-c2nnc(SCC(=O)c3cc(C)n(CC4CCCO4)c3C)o2)cc(OC)c1OC` (configuration not stated): the inhibition is 0%.

Consider `COC(=O)c1sccc1NC(=O)c1ccco1`, for which the inhibition was 1%.

With `CCOC(=O)N1CCN(C(=O)CSc2nnc(Cc3ccccc3)o2)CC1`, the inhibition is 0%.

For `Cc1ccc2c(c1)NC(=O)C(CC(=O)NCCCN1CCN(c3cc(Cl)ccc3C)CC1)O2` (configuration not stated), the inhibition is 1%.

For `CCCC(=O)OCCn1c(Br)nc2c1c(=O)[nH]c(=O)n2C`, the inhibition is 7%.

In the case of `CCOc1ccc(NC(=O)CSc2nccn2C)cc1`, the inhibition is 6%.

Take `NC(=O)C1(N2CCCCC2)CCN(Cc2ccccc2Cl)CC1`: the inhibition is 0%.

As to `O=[n+]1cc(-c2ccc(F)cc2)n([O-])c2c1CCC2`, the inhibition was 0%.

Regarding `CCOc1cccc(Oc2ccc(C(F)(F)F)cn2)c1`, the inhibition was 0%.

Regarding `CCCn1cc(C(CC(=O)O)C(=O)O)c2ccccc21` (configuration not stated), the inhibition was 8%.
